Hits are enriched below; roughly 7.3% of the tested compounds scored in any of these assays.
FLuc modulator: inhibits or activates purified firefly luciferase, miR-21 counter-screen; hit rate 6.9% among 360,000; P08659; purified FLuc, Km substrates, luminescence inhibition; Potency, µM (series often up to 57.5 µM), for the others: at the top dose activity change, negative = inhibition, most hits filed as inhibitors;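 also: plate controls were vehicle for no effect and reference inhibitor for full effect; nearly all actives have a fitted effect of over 55% in size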
Target sequence (P08659 whole entry, looked up): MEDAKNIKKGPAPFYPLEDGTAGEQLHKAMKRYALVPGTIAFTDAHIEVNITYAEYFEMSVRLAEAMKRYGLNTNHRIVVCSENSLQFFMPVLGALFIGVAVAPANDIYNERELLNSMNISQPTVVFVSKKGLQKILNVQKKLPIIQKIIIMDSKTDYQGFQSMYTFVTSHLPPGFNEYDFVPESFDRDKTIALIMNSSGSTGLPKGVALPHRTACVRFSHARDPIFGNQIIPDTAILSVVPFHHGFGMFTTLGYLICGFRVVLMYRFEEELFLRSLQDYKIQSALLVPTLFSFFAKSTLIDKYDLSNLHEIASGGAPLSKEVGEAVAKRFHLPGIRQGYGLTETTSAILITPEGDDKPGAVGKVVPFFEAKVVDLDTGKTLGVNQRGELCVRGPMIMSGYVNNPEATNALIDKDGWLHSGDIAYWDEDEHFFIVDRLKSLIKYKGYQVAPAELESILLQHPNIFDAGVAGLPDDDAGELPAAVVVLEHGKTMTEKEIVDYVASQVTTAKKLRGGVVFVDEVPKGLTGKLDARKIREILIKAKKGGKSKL
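Purified P. pyralis luciferase, 10 nM final, with Km-level 10 uM D-luciferin and 10 uM ATP in 50 mM Tris acetate pH 7.5, 10 mM Mg acetate, 0.01% Tween-20, 0.05% BSA; 6-point qHTS titration about 60 µM downward; luminescence read.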
uPA surface inh: blocks generation of uPA at the cell surface; AID 540303; hit rate 0.31% among 330,000; cell surface uPA generation assay, qHTS; Potency, µM (doses to about 38.3 µM), inactives show at the highest dose activity change, negative = inhibition, usual class: inhibitors; active = well fitted inhibition curve with a large enough effect; inconclusive = small, poorly fitted or top-dose-only effect; inactive = no such curve, though single readings can be large or run the other way; tested in mouse RAW 264.7 cells; also: % is scaled to controls: 0 for no effect and ±100 for the full control effect; nearly all actives have a fitted effect of over 55% in size
Rab9 prom act: activators of Rab9 promoter. hit rate 2.8% among 320,000. Huh7 Rab9 promoter-luciferase reporter, luminescence, 24 h. Potency, µM (titrated, usually from 9.22 µM), for inactives: top-dose activation, negative = inhibition, actives largely listed as activators; also: % of control where 0% means no effect; nearly all actives have a fitted effect of over 60% in size
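Stable Rab9-luc Huh7, 1500 cells/well, 2 h settle; cmpd in DMSO, 24 h, 37 °C/5% CO2; luciferase reagent 10 min RT; luminescence.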
SMN2 splice enh: SMN2 splice variant enhancement | HEK293 SMN2-luciferase splicing reporter, luminescence, 30-36 h | Potency, µM (series often up to 46.1 µM), without a hit: at the top dose activity change, positive = activation, usual class: activators | hit rate 2.8% among 210,000 | AID 1458; also: % of control where 0% means no effect; nearly all actives have a fitted effect of over 55% in size
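HEK293 cells carry an SMN2 minigene-luciferase reporter in which exon 7 inclusion puts luciferase in frame. Cells were seeded at 2000 cells/well, attached for 10-12 hours, then exposed to compounds for 30-36 hours at 37C before ONE-Glo luminescence.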
ELG1 genotox: genotoxicity induction in ELG1-luciferase HEK293T cells; HEK293T ELG1-luciferase reporter, luminescence, 16 h; Potency, µM (doses to about 46 µM), inactives show at the highest dose activity change, positive = activation, usual class: activators; hit rate 1.3% among 330,000; AID 504466; also: % of control where 0% means no effect; nearly all actives have a fitted effect of over 60% in size
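Cells (2,000/well) expressing the ELG1-luciferase fusion are dosed by pin tool and kept 16 hr at 37 °C, 5% CO2. Signal comes from ONE-Glo luciferase reagent after 30 min at room temperature.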
NPC1 promoter act: NPC1 promoter activation; Huh7 NPC1 promoter luciferase reporter, 24 h; Potency, µM (top dose mostly 9.22 µM), for inactives: top-dose activation, usual class: activators; hit rate 2.4% among 320,000; AID 485313; also: % of control where 0% means no effect; nearly all actives have a fitted effect of over 60% in size
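Compounds in DMSO were transferred onto Huh7 NPC1-luciferase reporter cells pre-incubated 2 h; after 24 h at 37 °C, Amplite reagent was dispensed and luminescence recorded 10 min later.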
Numbers without * were called inactive. Unless noted, calls follow the shape of the dose curve; as a rule, active = well fitted curve in the direction sought with a large enough effect; inconclusive = small, poorly fitted or top-dose-only effect, or another doubt; inactive = no such curve, though single readings can be large; an effect the other way counts as inactive or inconclusive. Potency is read from the fitted curve at half-maximal effect.

For CCCCNC(=O)C1CCN(Cc2ccc(OCc3ccccc3)cc2)CC1 the results were FLuc modulator 19µM*, uPA surface inh -16.4%, Rab9 prom act inconclusive, SMN2 splice enh inconclusive, ELG1 genotox inconclusive and NPC1 promoter act inconclusive.
For Cc1ccc(/C=N/Nc2nc(C(C)(C)C)cs2)o1 the results were FLuc modulator 13.5µM*, uPA surface inh -0.2%, Rab9 prom act inconclusive, SMN2 splice enh 12.6µM*, ELG1 genotox inconclusive and NPC1 promoter act inconclusive.
`Clc1ccc(-c2noc(CN3CCCC3)n2)cc1` gave FLuc modulator 19µM*, uPA surface inh 6.5%, Rab9 prom act inconclusive, SMN2 splice enh inconclusive, ELG1 genotox 10µM* and NPC1 promoter act inconclusive.
`COc1ccc(-c2nc(C#N)c(NCC3CCCO3)o2)cc1` (centres undefined) gave FLuc modulator 13.5µM*, uPA surface inh -23.9%, Rab9 prom act 21.0%, SMN2 splice enh inconclusive, ELG1 genotox 13.0% and NPC1 promoter act 21.5%.
For COc1cc(OC)cc(C(=O)N=c2sc3ccccc3n2C)c1 the results were FLuc modulator inconclusive, uPA surface inh -19.0%, Rab9 prom act 2.51µM*, SMN2 splice enh 10µM*, ELG1 genotox inconclusive and NPC1 promoter act inconclusive.
`O=C(NCc1ccccc1Cl)C(=O)NCC(c1cccs1)S(=O)(=O)c1cccs1` (centres undefined) gave FLuc modulator 1.1%.
For CC(C)OC(=O)CSc1nc2ncccc2[nH]1 the results were FLuc modulator 0.2%, uPA surface inh 0.4%, Rab9 prom act -2.2%, SMN2 splice enh -1.5%, ELG1 genotox -2.1% and NPC1 promoter act 1.0%.
For O=c1[nH]cnc2cc(Cl)ccc12 the results were FLuc modulator -0.6%, uPA surface inh -8.3%, Rab9 prom act 5.1%, SMN2 splice enh -4.4%, ELG1 genotox -0.5% and NPC1 promoter act -1.9%.
For Brc1ccc(-c2csc(-c3ccncc3)n2)cc1 the results were FLuc modulator 4.78µM*, uPA surface inh -2.9%, Rab9 prom act inconclusive, SMN2 splice enh inconclusive, ELG1 genotox inconclusive and NPC1 promoter act 25.3%.
For CCOc1ccc(CNC(=O)c2nn(-c3ccc(OC)cc3)c(=O)c3c2c2ccccc2n3C)cc1 the results were FLuc modulator 1.4% and SMN2 splice enh 13.1%.
Screening Fc1ccc(NC(=S)N2N=CCC2c2ccccc2)cc1 (centres undefined) returned FLuc modulator inconclusive, uPA surface inh 0.0%, Rab9 prom act 18.5%, SMN2 splice enh 9.7%, ELG1 genotox 23.1µM* and NPC1 promoter act 22.3%.
Screening Cc1ccnc(NC(=O)CNC(=O)c2ccc(Br)o2)c1 returned FLuc modulator inconclusive, uPA surface inh 0.9%, Rab9 prom act -7.5%, ELG1 genotox 16.4µM* and NPC1 promoter act 6.1%.
Screening COc1cc2c(cc1OC)C(c1ccc(-c3ccccc3Cl)o1)=NCC2 returned FLuc modulator 2.13µM*, Rab9 prom act -2.0%, SMN2 splice enh -38.4%, ELG1 genotox 11.1% and NPC1 promoter act 17.3%.
CNC(=O)c1sc2nc(-c3ccc(OC)cc3)cn2c1C was read as FLuc modulator 3.38µM*, uPA surface inh inconclusive, Rab9 prom act 0.891µM*, ELG1 genotox 2.06µM* and NPC1 promoter act 1.58µM*.
For Cc1c(Cl)cccc1NC(=O)C(=O)NCC(c1cccnc1)N1CCN(c2ccccc2)CC1 (centres undefined) the results were FLuc modulator -4.9%.
Screening CCOc1ccccc1NC(=O)NNC(=O)c1ccc2ccccc2c1 returned FLuc modulator -4.5%, uPA surface inh 4.6%, Rab9 prom act 6.9%, ELG1 genotox -1.5% and NPC1 promoter act 19.3%.
Screening COc1ccc2c(c1)c1c(c(=O)n(-c3ccc(F)c(Cl)c3)c(=O)n1Cc1cccc(C)c1)n2C returned FLuc modulator 3.5%.
`COc1ccc(/C(C)=N/Nc2ccc(F)cc2F)c(O)c1` gave FLuc modulator 10.7µM*, uPA surface inh 0.5%, Rab9 prom act inconclusive, SMN2 splice enh inconclusive, ELG1 genotox inconclusive and NPC1 promoter act 9.9%.
`CCCSc1nnc(NC(=O)Nc2ccc(C)cc2)s1` gave FLuc modulator 0.3%, uPA surface inh -3.8%, Rab9 prom act -2.2%, ELG1 genotox -3.3% and NPC1 promoter act 1.7%.
Screening COc1ccc(S(=O)(=O)Nc2cccc(-c3ccc(N4CCCCCC4)nn3)c2)cc1OC returned FLuc modulator 6.01µM*, uPA surface inh -11.1%, Rab9 prom act 4.4%, ELG1 genotox 17.6% and NPC1 promoter act 17.8%.
Screening CC(=O)NCCNC(=O)c1ccc(CSc2ccc(Cl)cc2)cc1 returned FLuc modulator inconclusive, uPA surface inh 0.2%, Rab9 prom act 2.82µM*, SMN2 splice enh 12.6µM*, ELG1 genotox inconclusive and NPC1 promoter act 2.82µM*.
`Cc1ccccc1/C=N/Nc1nc2ccccc2[nH]1` gave FLuc modulator 10.7µM*, uPA surface inh -1.4%, Rab9 prom act 3.55µM*, ELG1 genotox -10.2% and NPC1 promoter act inconclusive.
Screening CC(C)Cc1cc(C(=O)NCc2ccco2)no1 returned FLuc modulator 16.9µM*, uPA surface inh -26.2%, Rab9 prom act 3.98µM*, ELG1 genotox inconclusive and NPC1 promoter act inconclusive.
Screening CC(=O)c1c(C)[nH]c(C(=O)Nc2cccc(C)n2)c1C returned FLuc modulator 8.49µM*, uPA surface inh inconclusive, Rab9 prom act 0.447µM*, ELG1 genotox 1.64µM* and NPC1 promoter act 0.355µM*.
`O=C(Nc1nnc(CC2=CCCCC2)s1)c1cccs1` gave FLuc modulator inconclusive, uPA surface inh -1.1%, Rab9 prom act inconclusive, SMN2 splice enh 14.1µM*, ELG1 genotox 14.6µM* and NPC1 promoter act inconclusive.
COc1ccc(-c2csc(NC3CCCCC3)n2)c(OC)c1 was read as FLuc modulator 23.9µM*, uPA surface inh -1.9%, Rab9 prom act 22.7%, ELG1 genotox inconclusive and NPC1 promoter act 19.9%.
`COc1cccc(/C=C/C(=O)Nc2cccc(C(C)=O)c2)c1OC` gave FLuc modulator 3.01µM*, uPA surface inh inconclusive, Rab9 prom act 2.82µM*, SMN2 splice enh 17.8µM*, ELG1 genotox 1.6% and NPC1 promoter act 3.16µM*.
O=C1CC(c2nnc(Cc3ccc(F)cc3Cl)o2)CN1c1ccccc1 (centres undefined) was read as FLuc modulator -6.9% and SMN2 splice enh 4.4%.
CN(C(=O)COC(=O)c1ccccc1NCCO)C1CCS(=O)(=O)C1 (centres undefined) was read as FLuc modulator -1.8%, uPA surface inh 1.2%, Rab9 prom act 14.0%, ELG1 genotox 3.4% and NPC1 promoter act 0.2%.
`CC1CN(C(=O)c2cccc(S(=O)(=O)NCc3ccccc3)c2)CC(C)O1` (centres undefined) gave FLuc modulator -1.3%, uPA surface inh 8.2%, Rab9 prom act 0.6%, ELG1 genotox 1.0% and NPC1 promoter act -0.1%.
For CCc1ccc(CN(C(=O)c2cc(=O)c3ccc(C)cc3o2)C2CCS(=O)(=O)C2)cc1 (centres undefined) the results were FLuc modulator -2.6% and SMN2 splice enh 8.5%.
CC(C)c1ccc(C2=NC(c3ccncc3)=Nc3ccc(F)cc3N2)cc1 was read as FLuc modulator 5.3% and SMN2 splice enh -8.6%.
